Laboratory results published in paper PMC5540273 (PLoS ONE, 2017).

Tested on: CDKL3
Details: concentration: 1 μM, replicates: in singlicate; n = 1
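Note: KINOMEscan kinase panel screen.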

SMILES	%Inh
CCCC(=O)Nc1n[nH]c2ncc(-c3cccc4ccccc34)cc12 [SB-642057]	0%
Nc1nc(N)c2nc(-c3ccccc3)[nH]c2n1 [SKF-12778]	2%
Cl.c1ccc(Cn2cnc3cc(Nc4ncnc5ccccc45)ccc32)cc1 [GW272142]	0%
COc1cccc(-n2cnc3c(N)ncnc32)c1 [SKF-97416]	0%
COC(=O)c1c(-c2ccccc2)c2cc(Br)ccc2c(=O)n1Cc1ccc(S(C)(=O)=O)cc1	22%
COc1cccc(C2=C(Nc3cccc(C(=O)O)c3)C(=O)NC2=O)c1 [SB-390770]	0%
O=C1NC(=O)C(c2ccccc2)=C1Nc1cccc(O)c1 [SB-390534]	0%
O=c1cc(N2CCOCC2)nc2n(Cc3ccc(F)c(Cl)c3)ccn12 [GSK2297099]	0%
Cc1nnc(-c2ccc3ncn(-c4ccc(S(C)=O)cc4)c3c2)o1 (stereo not drawn)	2%
CCc1nc(-c2cccc(C)c2)c(-c2ccncc2)s1	7%
CCn1c(-c2ccoc2)nc2cnccc21 [SB-733887]	0%
COc1cc2ncn(-c3cc(OCc4ccc(S(C)(=O)=O)cc4)c(C(N)=O)s3)c2cc1OC [GW869979]	0%
COc1ccc(-c2coc3ccc(-c4nnc(SCc5cccc(C#N)c5)o4)cc23)cc1	0%
Fc1cccc(CSc2nnc(-c3ccc4c(c3)CCO4)o2)c1	0%
Cc1ccc(Oc2ccc(Nc3ncnc4cc[nH]c34)cc2C)cn1	3%
